# Hits are enriched below; roughly 17% of the tested compounds scored in any of these assays.
# DT40 TDP1 CPT: qHTS for Inhibitors of human tyrosyl-DNA phosphodiesterase 1 (TDP1): qHTS in cells in presence of CPT | chicken DT40 Tdp1-/-;hTDP1 cells + 20 nM CPT, ATP luminescence, 48 h | 420,000 tested, 12% active | Potency, µM (doses to about 46.2 µM), usual class: inhibitors; note: nearly all actives have a fitted effect of over 55% in size
#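 Cell growth measured by CellTiter-Glo luminescence after a minimum 48 h, 37 C compound exposure with 20 nM CPT in Tdp1-knockout DT40 cells stably expressing hTDP1, seeded 400/well; qHTS titration format.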
# TGFb SMAD3 inh: qHTS for Inhibitors of TGF-b. Potency, µM (titrated, usually from 46.1 µM), usual class: inhibitors. 410,000 tested, 1.2% active. AID 588855, 2011. HepG2 CAGA-GFP TGF-b/SMAD3 reporter, GFP fluorescence, 18 h; TGF-beta stimulated, 500 pg/mL final; note: nearly all actives have a fitted effect of over 65% in size
#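 GFP signal (ex488/em500-530) from TGF-beta-stimulated HEPG2 CAGA-GFP cells, 500 pg/mL final, 18 h at 37 degrees C in DMEM plus 1% FBS, normalized to unstimulated and DMSO-stimulated controls.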
# ATXN viability: Viability Counterscreen for Primary qHTS for Inhibitors of ATXN expression; S2 cells (HEK-293 line with an ATXN2-luciferase reporter) viability, CellTiter-Fluor protease fluorescence, 24 h; Potency, µM (titrated, usually from 56.7 µM), most hits filed as cytotoxic; 400,000 tested, 0.49% active; AID 651635, 2014; note: nearly all actives have a fitted effect of over 40% in size
# HepG2 tox: qHTS for Inhibitors of TGF-b: Cytotox Counterscreen | HepG2 CAGA-GFP viability, ATP luminescence, 18 h | Potency, µM (highest dose often 46.1 µM), most hits filed as cytotoxic | 410,000 tested, 0.76% active
#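 CellTiter-Glo luminescence gave cytotoxicity after 18 hours at 37 degrees C. The cells were HepG2 CAGA-GFP in 1% FBS DMEM, stimulated with 500 pg/mL TGF-beta after compound addition. %Activity was normalised to no-cell wells (complete cell-killing) and DMSO (no toxicity), and curves were fitted and classified.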
# TDP1 cell noCPT: qHTS for Inhibitors of human tyrosyl-DNA phosphodiesterase 1 (TDP1): qHTS in cells in absence of CPT. DT40 Tdp1-/- hTDP1 cells, no CPT, ATP luminescence, 48 h. Potency, µM (series often up to 46.2 µM), most hits filed as inhibitors. 420,000 tested, 15% active. AID 686978, 2013; note: nearly all actives have a fitted effect of over 55% in size
#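 A cellular qHTS used chicken DT40 cells lacking endogenous Tdp1 but carrying stably transfected human TDP1. Compounds were applied without camptothecin, and cell growth kinetics were judged by ATP-dependent luminescence after ≥48 hr.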
# ATXN2 expr inh: Primary qHTS for Inhibitors of ATXN expression; 360,000 tested, 0.72% active; AID 1745845, 2022; HEK-293 ATXN2-luciferase reporter, luminescence, 24 h; Potency, µM (doses to about 57 µM), usual class: inhibitors; note: nearly all actives have a fitted effect of over 55% in size
#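 ATXN2-luciferase reporter cells (luciferase flanked by upstream and downstream ATXN2 gene portions) were treated 24 h at 37 °C with compounds at up to 57 uM. SteadyGlo luminescence gave expression; GF-AFC fluorescence gave viability.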
# A number is an active result; n = inactive; u = inconclusive; x = no result given; [ ] = dose if it differs, or a comment. Calls come from the whole dose curve; as a rule, active = well fitted curve in the direction sought with a large enough effect; inconclusive = small, poorly fitted or top-dose-only effect, or another doubt; inactive = no such curve, though single readings can be large; an effect the other way counts as inactive or inconclusive.
SMILES,DT40 TDP1 CPT,TGFb SMAD3 inh,ATXN viability,HepG2 tox,TDP1 cell noCPT,ATXN2 expr inh
O=C(C[n+]1cccc(Br)c1)c1ccc(-c2ccccc2)cc1,u,n,n,n,u,x
CCc1nc2ccc(C(=O)NCCN3CCOCC3)cn2c1N(CCC(C)C)CCN(C)C,n,n,n,n,n,n
COc1cccc(Cn2c(=O)c(-c3cccs3)nc3cnc(N4CCN(C)CC4)nc32)c1,n,x,x,x,n,x
O=C(c1ccc(C(F)(F)F)cc1)c1c[nH]c(C(=O)NCCCn2ccnc2)c1,n,n,n,n,n,n
Cc1ccc(NC(=S)NC(NC(=O)c2ccco2)C(Cl)(Cl)Cl)cc1 (centres undefined),16.4µM,u,n,n,u,n
COc1cc(CCNc2ccc3nnc(-c4ccccc4)n3n2)cc(OC)c1OC,16µM,n,u,n,10µM,n
COc1cccc(CN(C)C(=O)c2ccc(S(=O)(=O)Nc3ccccc3F)cc2)c1OC,u,n,n,n,u,n
COc1ccc(-c2c(-c3cc(OC)cc(OC)c3)n(C)c3ccc(-c4cnc(OC)nc4)cc23)cc1,21µM,n,n,n,18µM,n
CC[C@]1(O)C[C@@H]2CN(CCc3c([nH]c4ccccc34)[C@](C(=O)OC)(c3cc4c(cc3OC)N(C=O)[C@H]3[C@@](O)(C(=O)OC)[C@H](C(=O)OC)[C@@]5(CC)C=CCN6CC[C@]43[C@H]65)C2)C1,0.0266µM,x,x,x,0.0188µM,x
Clc1ccccc1-c1cccc2nccn12,u,n,n,n,u,n
CC(=O)c1ccc(NC(=O)/C=C/c2ccc(C)cc2)cc1,n,n,n,n,n,n
Cc1cccc(N2CCN(S(=O)(=O)c3cc(C(=O)Nc4ccc(Oc5ccccc5)cc4)ccc3F)CC2)c1C,5.17µM,n,x,n,u,x
CSc1ncc(Cl)c(C(=O)N(Cc2ccc(C(C)C)cc2)C2CCS(=O)(=O)C2)n1 (centres undefined),u,n,n,n,u,n
CCc1ccc(C(C(=O)NC2CCCCC2)N(C(=O)c2csnn2)C2CC2)cc1 (centres undefined),16.4µM,n,n,n,u,n
Cc1ccccc1Cn1c2ccccc2c2cnn(CC(=O)NC3CCCCCC3)c(=O)c21,12µM,n,n,n,10µM,n
CCc1nn2c(=O)cc(COC(=O)c3cccc(NC(=O)c4cccs4)c3)nc2s1,u,n,x,n,14.6µM,x
CC(C)(C)c1ccc(-c2noc(CCC(=O)NCc3ccco3)n2)cc1,18.4µM,n,n,n,25.9µM,x
Cc1cccc(N=C2NC(=O)/C(=C\c3cccs3)S2)c1,13µM,n,n,n,9.2µM,n
C[C@H](CO)N1C[C@H](C)[C@H](CN(C)C(=O)Cc2ccncc2)Oc2ncc(Br)cc2C1=O,n,n,n,n,n,n
Cc1ccc(C(=O)N/N=C\c2ccc([N+](=O)[O-])o2)cn1,u,u,n,n,11.6µM,u
CCCCc1ccc(C(=O)Nc2ccc3nc(N4CCN(CC)CC4)cc(C)c3c2)cc1,3.7µM,n,x,n,2.9µM,x
COc1ccccc1Nc1nc(Cl)nc(Nc2ccccc2OC)n1,n,u,u,n,u,u
CCOc1ccc(C(=O)c2cn(CC(=O)Nc3cc(OC)ccc3OC)c3cc(OC)c(OC)cc3c2=O)cc1,23.1µM,n,u,n,16.4µM,n
CC1=NN(C(=O)Cn2ccc([N+](=O)[O-])n2)C(O)(C(F)(F)F)C1 (centres undefined),5.8µM,n,n,n,5.8µM,n
COc1ccc(/C=C/C(=O)OCC(=O)NCc2ccccc2)cc1OC,20.6µM,n,n,n,16.4µM,n
SMILES,DT40 TDP1 CPT,TGFb SMAD3 inh,ATXN viability,HepG2 tox,TDP1 cell noCPT,ATXN2 expr inh
CCn1[nH]c(=O)c(=Nc2c(C)n(C)n(-c3ccccc3)c2=O)cc1-c1ccc(Cl)cc1,n,n,n,n,u,n
Cn1cc([N+](=O)[O-])c(C(=O)Nc2nc(-c3ccc(Cl)cc3)cs2)n1,u,u,n,6.31µM,u,n
COc1ccc(-c2nnc(SCC(=O)Nc3ncc(C)s3)n2-c2ccccc2)cc1OC,21µM,n,n,n,23µM,n
S=C1NC(c2ccccc2)=CC(c2ccccc2)N1 (centres undefined),u,n,n,n,29µM,n
CC(=O)Nc1ccc(OS(=O)(=O)c2cc(Cl)ccc2C)cc1,21µM,n,x,n,15µM,n
CCN(Cc1ccncc1)C(=O)c1cc(COc2ccc(F)cc2Cl)on1,16µM,u,n,n,u,n
NC(=O)c1ccsc1NC(=O)COC(=O)c1ccccn1,n,n,n,n,u,n
O=C(NCC1CCOCC1)c1ccc(-c2ccc(F)c(F)c2)c2ccoc12,12µM,n,n,n,10µM,n
CCOc1ccc(/C=N/NC(=O)CC(=O)NCc2ccccc2)cc1,n,n,n,n,n,n
COc1cc(C(=O)Oc2ccccc2/C=N/NC(=O)c2ccc(Cl)cc2Cl)cc(OC)c1OC,0.651µM,u,n,n,0.92µM,u
O=C1c2cccc([N+](=O)[O-])c2C(=O)N1CCO,n,n,n,n,n,n
Cc1cccc(OCCSCc2nc3ccccc3[nH]2)c1,16µM,n,n,n,21µM,n
O=C(CSCc1ccccc1)N/N=C/c1ccc(OCC(=O)N2CCCCC2)cc1,n,n,n,n,n,n
CCOc1ccc(C(=O)Nc2ccc3nc(N(CC)CC)cc(C)c3c2)cc1,18µM,u,u,n,u,u
O=C(NC1CCCCC1)C(c1ccco1)N(CCc1ccccc1)C(=O)C(F)(F)F (centres undefined),23.1µM,n,n,n,23.1µM,n
Cc1ccc2cc3c(N)c(C(=O)N4CCOCC4)sc3nc2c1,n,n,n,n,u,n
COC(=O)c1c2c(nc3ccccc13)CCC2,n,n,n,n,u,n
O=C(Nc1ccccc1N1CCN(C(=O)c2ccccc2)CC1)c1ccc([N+](=O)[O-])o1,21µM,11µM,n,n,15µM,n
COc1ccc(CNC(=O)C[C@H]2C[C@H](C(=O)N(C(C)C)C(C)C)[C@@]3(C)c4[nH]c5cc(CCC(=O)N(C)C)ccc5c4CCN3C2=O)cc1OC,n,n,n,n,u,n
Cc1ccc(C)c(OCC(=O)NCC(c2ccco2)N2CCCCC2)c1 (centres undefined),u,n,n,n,u,n
COCCN(C(=O)c1ccc(OC2CCN(S(=O)(=O)N(C)C)CC2)cc1)C(C)C,u,n,n,n,13µM,x

# Bioassay records (PubChem)
